Hits are enriched below; roughly 10% of the tested compounds scored in any of these assays.
NPR1 antag = human Npr1 receptor antagonism; P16066; HEK293 hNpr1 GloSensor cGMP, ANP-stimulated luminescence; Potency, µM (highest dose often 46.3 µM), inactives show top-dose activity change, negative = inhibition, usual class: inhibitors; actives 1.6% (n = 76,000); AID 1347048; calls by dose curve; also: nearly all actives have a fitted effect of over 60% in size
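Compound pre-incubated 30 min at room temperature on GloSensor-loaded HEK293 cells stably carrying hNpr1 and the pGS-40F cGMP biosensor. Stimulation uses hNppA at 0.1 nM final; luminescence is taken at baseline and 20 min post-agonist.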
FLuc inh = blocks purified firefly luciferase enzyme activity; purified P. pyralis luciferase, luminescence, biochemical; Potency, µM (top dose mostly 115 µM), most hits filed as inhibitors; actives 2.5% (n = 76,000); AID 1347043; also: nearly all actives have a fitted effect of over 65% in size
Target sequence (P08659 whole entry, looked up): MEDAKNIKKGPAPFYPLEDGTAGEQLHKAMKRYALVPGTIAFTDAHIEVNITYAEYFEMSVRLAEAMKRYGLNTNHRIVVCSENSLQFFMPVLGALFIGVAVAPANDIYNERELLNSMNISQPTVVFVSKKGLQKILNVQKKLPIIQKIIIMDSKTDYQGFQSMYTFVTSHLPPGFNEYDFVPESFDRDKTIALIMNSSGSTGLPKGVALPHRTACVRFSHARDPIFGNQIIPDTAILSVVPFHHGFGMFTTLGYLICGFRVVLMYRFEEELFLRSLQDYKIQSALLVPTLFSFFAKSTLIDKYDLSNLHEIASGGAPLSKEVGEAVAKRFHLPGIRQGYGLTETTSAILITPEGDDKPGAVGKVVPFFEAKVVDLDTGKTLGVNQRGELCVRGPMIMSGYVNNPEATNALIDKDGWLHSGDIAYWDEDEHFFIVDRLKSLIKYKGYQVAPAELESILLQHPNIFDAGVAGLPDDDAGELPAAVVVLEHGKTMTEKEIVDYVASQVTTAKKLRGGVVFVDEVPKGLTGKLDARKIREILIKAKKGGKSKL
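FLuc 10nM, D-luciferin 10uM, ATP 10uM, Mg acetate 10mM, Tris acetate pH 7.5, Tween/BSA; cpd qHTS; enzyme added last; CCD luminescence.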
HEK cytotox = HEK 293 cell cytotoxicity; HEK 293 viability, ATP luminescence (CellTiter-Glo), 48-72 h; Potency, µM (series often up to 115 µM), for inactives: at the highest dose activity change, negative = cytotoxicity, usual class: inhibitors; actives 6.6% (n = 94,000); also: nearly all actives have a fitted effect of over 60% in size
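Pintool-delivered compounds were incubated with HEK 293 cells (250 cells/well) at 37 degree Celsius for 48 or 72 hr. ATP-dependent luminescence (CellTiter-Glo) then reported remaining viable cells.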
NIH3T3 tox = kills NIH 3T3 cells; NIH 3T3 viability, CellTiter-Glo ATP luminescence, 48-72 h; actives 4.3% (n = 94,000); Potency, µM (titrated, usually from 96.7 µM), without a hit: top-dose activity change, negative = cytotoxicity, usual class: inhibitors; also: nearly all actives have a fitted effect of over 55% in size
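Mouse fibroblast NIH 3T3 cells, 400 per well, received compound via pintool and were incubated for 48 or 72 hr prior to CellTiter-Glo ATP luminescence measurement.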
GPT2 inh = GPT2 alanine aminotransferase inhibition; Q8TD30; Recombinant GPT2, coupled pyruvate oxidase/HRP Amplex Red fluorescence; Potency, µM (top dose mostly 57.7 µM), for inactives: top-dose activity change, negative = inhibition, hits mostly inhibitors; actives 0.25% (n = 100,000); also: nearly all actives have a fitted effect of over 60% in size
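GPT2 10ng/uL, a-KG 250uM, L-Ala 2mM, HEPES pH7.5 + 0.0001% Tween; 30 min RT. Then Amplex mix (PO/HRP/ThPP), 30 min RT dark, fluorescence. AOA 50uM used as positive control.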
The depositor's hits bear a star; i = inactive; ? = inconclusive; nt = not tested or not shown; ! = not active in a repeat; [ ] = dose if it differs, or a comment. Unless noted, calls follow the shape of the dose curve; as a rule, active = well fitted curve in the direction sought with a large enough effect; inconclusive = small, poorly fitted or top-dose-only effect, or another doubt; inactive = no such curve, though single readings can be large; an effect the other way counts as inactive or inconclusive. % is scaled to controls: 0 for no effect and ±100 for the full control effect; potency is read from the fitted curve at half-maximal effect.

SMILES	NPR1 antag	FLuc inh	HEK cytotox	NIH3T3 tox	GPT2 inh
CC[C@H]1CN(C(=O)N2CCOCC2)CC[C@H]1CC(=O)N1CCOCC1	-0.5%[70.6 µM]	i	3.5%[172 µM]	-7.3%[174 µM]	i
CCn1cnnc1CC1CCCN(C(=O)Nc2ccc(C(=O)OC)cc2)C1 (stereo not drawn)	-9.2%	i	-18.1%	-26.1%	i
COc1ccccc1-c1nc(-c2c(C)noc2C)cc2[nH]c(C)cc12	-13.6%[70.6 µM]	i	?	25.1µM*	1.1%[88.5 µM]
O=C(NC1CCOC1)C1CCN(c2nccc(Nc3ccccc3F)n2)CC1 (stereo not drawn)	nt	nt	-19.7%	-20.8%	-7.0%
O=C(c1ccsc1)N1CCCC(CN2CCOCC2)CC1 (stereo not drawn)	nt	nt	0.3%	4.3%	i
O=C(NCc1ccccc1)C1CCCN(c2nccc(Nc3ccccc3F)n2)C1 (stereo not drawn)	nt	nt	17.8µM*	31.6µM*	-13.4%
COc1ccc(NC(=O)[C@@H]2C[C@H](c3ccc(F)cc3)N(Cc3csc(C)n3)C2)cc1	-3.1%[70.6 µM]	i	79.4µM*	?	-0.2%[88.5 µM]
COc1cccc(-c2ccccc2NC(=O)C2CCN(C/C(C)=C/c3ccccc3)CC2)c1	-28.1%	i	?	?	-20.6%
Cc1cccc(C2CCCN(C(=O)c3cn(CCc4ccccc4)nn3)C2)c1 (stereo not drawn)	-3.6%	i	39.8µM*	?	-12.9%
Cc1cc(C)c(CNC(=O)c2cc(-c3ccccc3F)cc3c2OCCN3C(C)C)c(=O)[nH]1	1.1%	i	?	?	-12.1%
COCCNC(=O)[C@@H]1Cc2cn(Cc3cccnc3)c3cccc(c23)[C@H](CC(C)C)N1	-3.3%[70.6 µM]	i	44.7µM*	?	?
COc1ccc(-c2cc(-c3cnn(C)c3)cn3cncc23)cc1	-17.7%[70.6 µM]	i	?	35.5µM*	?
COC1CCCN(c2cc(-c3ccsc3)nc3c(C)noc23)C1 (stereo not drawn)	-0.8%[70.6 µM]	i	?	?	?
O=C(c1nc2ncccn2n1)N1CCCn2cc(-c3ccccc3)nc21	4.4%	i	?	-5.7%	i
O=C1[C@@H]2C[C@@H](CN2Cc2ccc3c(c2)OCO3)Oc2ccccc2N1Cc1ccccn1	-17.8%[70.6 µM]	i	79.4µM*	?	i
O=C(C[C@@H]1O[C@H](CNCc2ccc(F)cc2)[C@@H](O)[C@H]1O)NCc1ccc(F)cc1	4.2%[70.6 µM]	i	-0.9%[172 µM]	-23.5%[174 µM]	0.5%[88.5 µM]
CC1=C[C@@H](CNCc2cccnc2)[C@H](C(C)C)C[C@H]1Cc1nnc(-c2ccccc2)o1	-14.3%[70.6 µM]	i	79.4µM*	?	1.0%[88.5 µM]
COc1ccc(C(=O)N2CCC(n3cc(-c4nc(-c5ccccc5)no4)nn3)C2)cc1OC (stereo not drawn)	?	?	?	-24.9%	i
CCOc1cccc(CN2C[C@@H](CO)[C@H](c3nc(C)no3)C2)c1	2.7%	i	-8.1%	-8.0%	i
O=C(c1cnccn1)N1CCCC(Cc2nc(C3CCOCC3)no2)C1 (stereo not drawn)	0.0%	i	1.5%	i	2.5%
O=C(Cc1ccc(Cl)cc1)N1C[C@@H](CN2CCCCC2)[C@@H](CO)C1	15.0%	i	-7.5%	0.8%	-3.3%
CN1c2cc(C(=O)Nc3ccc4c(c3)OCCO4)ccc2C(=O)N2CCCCCC21 (stereo not drawn)	-5.5%	12.6µM*	?	?	-2.7%
Cc1nn(-c2ccccc2)c2c1C(C)N(C1CCN(C(=O)c3cccc(Cl)c3)C1)C2=O (stereo not drawn)	nt	nt	22.4µM*	31.6µM*	nt
CNC(=O)c1cc(C2CC2)nc2c1c(C1CCCN(C(=O)c3ccccn3)C1)nn2C (stereo not drawn)	nt	nt	1.7%	-19.0%	nt
COc1ccccc1C(=O)N1CCC(N2C(=O)c3c(c(C)nn3-c3ccccc3)C2C)CC1 (stereo not drawn)	nt	nt	39.8µM*	?	nt
SMILES	NPR1 antag	FLuc inh	HEK cytotox	NIH3T3 tox	GPT2 inh
Cc1noc(C)c1-c1cc(-c2ccc(CN(C)C)cc2)cn2cncc12	0.5%[70.6 µM]	i	?	28.2µM*	-10.0%[88.5 µM]
O=C(NC1CC1)c1ccccc1OC1CN(Cc2ccc(C(F)(F)F)cc2)C1	2.8%	i	89.1µM*	?	-3.5%
CN(Cc1ccccc1)C(=O)CN1C(=O)COc2ccc(C(=O)COc3ccc(F)cc3)cc21	-1.4%	i	20µM*	?	1.0%
CCN1CCN(C(=O)C2CCCN2C(=O)c2cccc(-c3cccc(OC)c3)c2)CC1 (stereo not drawn)	nt	nt	-20.7%	-13.8%	-6.2%
COC1CN(c2cccc(F)c2)C12CCN(C(=O)c1ccncc1)CC2 (stereo not drawn)	-0.1%	i	-21.6%	-8.6%	i
CO[C@@H]1CCOC[C@H]1NS(=O)(=O)c1ccc(S(C)(=O)=O)cc1	2.7%	i	i	i	-23.0%[11.5 µM]
CC(C)(C)OC(=O)N1CC(Nc2ccc(Oc3ccccc3)cc2)C1	nt	nt	89.1µM*	?	i
CCN1c2cc(C(=O)Nc3cccc(OC(F)(F)F)c3)ccc2C(=O)N2CCCCCC21 (stereo not drawn)	-6.3%	i	?	28.2µM*	i
Cn1ncc2c(C(=O)NCc3ccc(Cl)cc3)cc(-c3ccsc3)nc21	nt	nt	35.5µM*	31.6µM*	-6.0%
CC(C)n1cnnc1CC1CCN(C(=O)Cc2c[nH]c3ccccc23)C1 (stereo not drawn)	nt	nt	-0.9%	-17.5%	-0.4%
Cc1ccc(-c2cc3c(=O)n(CCNC(=O)c4ccc(F)cc4)ccn3n2)c(C)c1	?	?	?	-26.3%	i
CNC(=O)c1cccc(-c2cnc3[nH]cc(CC(=O)NCc4cccs4)c3c2)c1	-14.2%[70.6 µM]	i	?	89.1µM*	-7.3%[88.5 µM]
O=[S+]([O-])(NC1CCN(Cc2cccc(-c3cccs3)c2)CC1)c1cccs1	nt	nt	?	?	i
O=C(c1nc2cccnc2n(C2CC2)c1=O)N1CCC(c2ccccc2)CC1	nt	nt	-21.2%	-30.9%	i
CCN(CC)C1CCN(C(=O)c2cc(OC)ccc2OC2CCN(C(=O)C3CC3)CC2)C1 (stereo not drawn)	6.7%	i	-2.2%	-1.3%	?
CN1CCC(Cn2ccc3c(N4CCOCC4)nc(-c4ccc5cn[nH]c5c4)cc32)CC1	1.6%[70.6 µM]	i	100µM*	39.8µM*	2.7%[88.5 µM]
CC1CCN(C(=O)c2cc(CN3CCC(Cc4ccccc4)CC3)on2)CC1	-1.8%	i	?	-21.6%	?
CCN1c2cc(C(=O)Nc3ccc(F)c(Cl)c3)ccc2C(=O)N2CCCCCC21 (stereo not drawn)	-7.3%	i	15.8µM*	31.6µM*	i
Cc1ccc(C(=O)NCCn2ccn3nc(-c4cc(C)ccc4C)cc3c2=O)cc1	-7.1%	i	?	-16.5%	i
CC(C)(C)c1ccc(NC(=O)O[C@@H]2CO[C@H]3[C@@H]2OC[C@@H]3Nc2nccc(-c3ccc(-c4ccccc4)cc3)n2)cc1	0.4%	i	28.2µM*	39.8µM*	1.1%
COCc1nncn1C1CCN(S(=O)(=O)c2cccc(Cl)c2)CC1	-0.5%	i	1.4%	-2.4%	i
CN1[C@@H](CCC(=O)NCc2cccs2)CNC(=O)[C@@H]2[C@H]1CCN2Cc1cccs1	-0.6%[70.6 µM]	i	-15.0%[172 µM]	-18.5%[174 µM]	?
Cn1cccc1C(=O)N1CCC(N2C(=O)C3(CCCC3)C2c2ccccc2)CC1 (stereo not drawn)	-1.7%	i	44.7µM*	-29.7%	-7.9%
Cn1ncc2c(C(=O)NCc3cccc(Cl)c3)cc(-c3ccsc3)nc21	nt	nt	31.6µM*	15.8µM*	4.5%

Source: PubChem BioAssay
